# According to paper PMC7862700, “An all-to-all approach to the identification of sequence-specific readers for epigenetic DNA modifications on cytosine”:
# Key:
# Assay in all cases: DAPPL (digital affinity profiling via proximity ligation, sequencing); 10 mM Tris-HCl pH 7.5, 50 mM NaCl, 1 mM DTT, 4% glycerol, room temperature, 30 min; GST-TFs on glutathione beads, 16-mer random dsDNA library, 0.1% formaldehyde crosslink after washing; high values mean tight binding
# [1] = biological target: T1, FLI1 (Homo sapiens, UniProt Q01543 1-452); conditions: protein: recombinant; tags: N-terminal GST; dsDNA, one strand shown
# T1 sequence: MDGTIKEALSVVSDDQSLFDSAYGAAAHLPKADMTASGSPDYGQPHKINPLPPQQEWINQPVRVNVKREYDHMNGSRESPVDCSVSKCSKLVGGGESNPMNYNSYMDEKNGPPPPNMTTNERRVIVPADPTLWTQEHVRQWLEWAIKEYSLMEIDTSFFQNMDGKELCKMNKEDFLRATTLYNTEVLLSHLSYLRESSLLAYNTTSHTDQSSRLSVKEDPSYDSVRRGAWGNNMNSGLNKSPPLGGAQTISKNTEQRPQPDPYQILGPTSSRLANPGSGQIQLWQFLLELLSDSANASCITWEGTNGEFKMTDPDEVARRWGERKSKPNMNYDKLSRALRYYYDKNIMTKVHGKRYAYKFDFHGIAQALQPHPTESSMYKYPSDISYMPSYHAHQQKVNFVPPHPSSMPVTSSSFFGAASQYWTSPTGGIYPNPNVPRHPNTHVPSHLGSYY
# Summary of the method: (§1)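 Pools of DNA-barcoded human transcription factors, expressed in yeast as GST fusions on glutathione beads and combined with a tag-only sample, were incubated with 200 nmole of a 16-mer random double-stranded DNA library. Incubation took 30 min at room temperature in Tris/NaCl/DTT/glycerol buffer and was followed by washing, 0.1% formaldehyde crosslinking, proximity ligation (BsaI/T4 ligase, 1 h, 37 °C), PCR amplification and sequencing on an Illumina NextSeq500. Binding signal is the ratio of a hexamer's read frequency for a factor to its frequency for the tag-only sample.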
# [2] = biological target: T2, ELK1 (Homo sapiens, UniProt P19419 1-428); conditions: protein: recombinant; tags: N-terminal GST; dsDNA, one strand shown
# T2 sequence: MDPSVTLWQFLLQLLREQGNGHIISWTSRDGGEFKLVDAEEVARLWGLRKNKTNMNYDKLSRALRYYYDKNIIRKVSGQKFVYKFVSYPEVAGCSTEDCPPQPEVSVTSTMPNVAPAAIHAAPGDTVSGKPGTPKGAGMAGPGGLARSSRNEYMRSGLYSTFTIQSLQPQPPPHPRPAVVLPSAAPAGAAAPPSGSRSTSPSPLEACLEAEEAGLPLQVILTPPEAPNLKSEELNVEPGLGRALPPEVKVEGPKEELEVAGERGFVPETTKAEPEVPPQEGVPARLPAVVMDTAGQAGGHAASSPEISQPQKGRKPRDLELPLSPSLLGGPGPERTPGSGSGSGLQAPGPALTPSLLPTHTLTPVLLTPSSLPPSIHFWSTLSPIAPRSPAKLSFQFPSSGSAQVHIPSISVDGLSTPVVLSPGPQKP
# Summary of the method: as §1
# [3] = biological target: T3, GABPA (Homo sapiens, UniProt Q06546 1-454); conditions: protein: recombinant; tags: N-terminal GST; dsDNA, one strand shown
# T3 sequence: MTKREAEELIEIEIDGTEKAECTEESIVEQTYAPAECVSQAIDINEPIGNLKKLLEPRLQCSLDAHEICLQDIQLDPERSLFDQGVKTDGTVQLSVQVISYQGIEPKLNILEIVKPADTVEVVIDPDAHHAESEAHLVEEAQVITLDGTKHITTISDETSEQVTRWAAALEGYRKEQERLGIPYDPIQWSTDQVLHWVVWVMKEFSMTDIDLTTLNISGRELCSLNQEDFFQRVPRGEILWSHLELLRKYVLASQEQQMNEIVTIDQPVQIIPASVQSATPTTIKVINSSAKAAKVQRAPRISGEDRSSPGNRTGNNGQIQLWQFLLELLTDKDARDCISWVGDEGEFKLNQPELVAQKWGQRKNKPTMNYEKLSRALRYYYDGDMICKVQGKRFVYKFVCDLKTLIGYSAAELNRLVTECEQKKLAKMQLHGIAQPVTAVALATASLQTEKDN
# Summary of the method: as §1
# [4] = biological target: T4, ERG (Homo sapiens, UniProt P11308 1-479); conditions: protein: recombinant; tags: N-terminal GST; dsDNA, one strand shown
# T4 sequence: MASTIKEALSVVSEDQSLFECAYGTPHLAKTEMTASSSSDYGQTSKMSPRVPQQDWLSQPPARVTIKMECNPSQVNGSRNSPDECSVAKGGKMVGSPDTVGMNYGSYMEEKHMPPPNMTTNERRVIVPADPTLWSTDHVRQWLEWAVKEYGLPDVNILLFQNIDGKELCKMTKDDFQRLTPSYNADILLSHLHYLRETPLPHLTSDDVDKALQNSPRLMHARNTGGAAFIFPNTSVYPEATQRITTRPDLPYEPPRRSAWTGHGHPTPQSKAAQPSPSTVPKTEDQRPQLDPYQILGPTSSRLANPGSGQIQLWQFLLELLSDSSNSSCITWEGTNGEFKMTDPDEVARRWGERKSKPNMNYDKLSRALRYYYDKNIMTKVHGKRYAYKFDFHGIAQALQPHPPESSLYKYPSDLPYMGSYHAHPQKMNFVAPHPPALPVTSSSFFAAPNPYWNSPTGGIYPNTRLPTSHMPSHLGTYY
# Summary of the method: as §1
# [5] = biological target: ELF1 (Homo sapiens, UniProt P32519 1-619); conditions: protein: recombinant; tags: N-terminal GST; dsDNA, one strand shown
# Sequence of ELF1 (P32519 whole entry): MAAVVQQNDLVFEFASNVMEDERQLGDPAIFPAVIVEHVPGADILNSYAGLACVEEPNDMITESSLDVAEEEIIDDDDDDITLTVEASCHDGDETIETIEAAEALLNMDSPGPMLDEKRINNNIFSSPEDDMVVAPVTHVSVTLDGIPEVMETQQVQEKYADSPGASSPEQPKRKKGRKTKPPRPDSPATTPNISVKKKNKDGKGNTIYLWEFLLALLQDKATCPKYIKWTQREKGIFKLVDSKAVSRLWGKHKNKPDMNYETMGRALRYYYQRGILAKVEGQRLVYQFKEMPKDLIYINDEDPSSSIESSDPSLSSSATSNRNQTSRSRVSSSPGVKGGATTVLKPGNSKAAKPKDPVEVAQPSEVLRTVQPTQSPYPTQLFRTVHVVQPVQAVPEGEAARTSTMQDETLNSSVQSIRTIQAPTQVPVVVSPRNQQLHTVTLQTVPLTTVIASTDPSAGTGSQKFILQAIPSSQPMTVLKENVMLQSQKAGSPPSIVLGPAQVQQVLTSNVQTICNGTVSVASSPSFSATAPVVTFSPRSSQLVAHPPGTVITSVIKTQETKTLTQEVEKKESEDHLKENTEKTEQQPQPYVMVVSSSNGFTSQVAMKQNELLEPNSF
# Summary of the method: as §1
# [6] = biological target: T5, EHF (Homo sapiens, UniProt Q9NZC4 1-300); conditions: protein: recombinant; tags: N-terminal GST; dsDNA, one strand shown
# T5 sequence: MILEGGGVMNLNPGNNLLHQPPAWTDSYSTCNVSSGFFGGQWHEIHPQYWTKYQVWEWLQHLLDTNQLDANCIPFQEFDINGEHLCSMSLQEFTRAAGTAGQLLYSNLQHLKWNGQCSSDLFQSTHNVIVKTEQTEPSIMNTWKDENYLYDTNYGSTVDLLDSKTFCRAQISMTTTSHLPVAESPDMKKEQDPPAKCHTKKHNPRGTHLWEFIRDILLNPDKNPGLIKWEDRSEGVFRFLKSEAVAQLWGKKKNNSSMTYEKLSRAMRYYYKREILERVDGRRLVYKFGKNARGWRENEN
# Summary of the method: as §1
# [7] = biological target: SPI1 (Homo sapiens, UniProt P17947 1-270); conditions: protein: recombinant; tags: N-terminal GST; dsDNA, one strand shown
# Summary of the method: as §1
# [8] = biological target: SPIB (Homo sapiens, UniProt Q01892 1-262); conditions: protein: recombinant; tags: N-terminal GST; dsDNA, one strand shown
# Sequence of SPIB (Q01892 whole entry): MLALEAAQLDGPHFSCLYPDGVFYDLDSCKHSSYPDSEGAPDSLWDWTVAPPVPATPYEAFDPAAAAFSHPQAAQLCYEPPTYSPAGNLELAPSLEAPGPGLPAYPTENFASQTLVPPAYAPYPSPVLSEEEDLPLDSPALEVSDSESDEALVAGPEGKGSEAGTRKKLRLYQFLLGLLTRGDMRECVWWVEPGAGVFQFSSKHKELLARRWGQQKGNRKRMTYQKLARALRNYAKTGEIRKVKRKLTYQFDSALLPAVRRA
# Summary of the method: as §1
# [9] = biological target: T6, ELK3 (Homo sapiens, UniProt P41970 1-407); conditions: protein: recombinant; tags: N-terminal GST; dsDNA, one strand shown
# T6 sequence: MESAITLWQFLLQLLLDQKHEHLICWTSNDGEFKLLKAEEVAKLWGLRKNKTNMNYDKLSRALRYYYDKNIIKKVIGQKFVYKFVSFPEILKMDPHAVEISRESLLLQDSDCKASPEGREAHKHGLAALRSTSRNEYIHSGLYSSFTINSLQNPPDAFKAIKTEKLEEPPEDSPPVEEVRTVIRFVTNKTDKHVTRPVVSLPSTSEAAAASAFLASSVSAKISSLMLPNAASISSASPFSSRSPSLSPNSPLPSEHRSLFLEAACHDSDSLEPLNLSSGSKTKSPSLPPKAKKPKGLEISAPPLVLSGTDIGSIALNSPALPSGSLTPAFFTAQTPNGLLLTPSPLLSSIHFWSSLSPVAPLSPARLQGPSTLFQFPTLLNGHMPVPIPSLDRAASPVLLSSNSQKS
# Summary of the method: as §1
# [10] = biological target: T7, FEV (Homo sapiens, UniProt Q99581 1-238); conditions: protein: recombinant; tags: N-terminal GST; dsDNA, one strand shown
# T7 sequence: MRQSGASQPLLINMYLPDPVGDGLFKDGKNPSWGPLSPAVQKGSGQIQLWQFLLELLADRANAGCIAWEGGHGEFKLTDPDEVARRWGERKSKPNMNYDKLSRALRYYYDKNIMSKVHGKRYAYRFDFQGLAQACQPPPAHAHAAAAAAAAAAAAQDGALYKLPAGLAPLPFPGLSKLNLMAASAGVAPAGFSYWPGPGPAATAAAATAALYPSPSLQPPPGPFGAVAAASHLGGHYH
# Summary of the method: as §1
# [11] = biological target: ETV5 (Homo sapiens, UniProt P41161 1-510); conditions: protein: recombinant; tags: N-terminal GST; dsDNA, one strand shown
# Sequence of ETV5 (P41161 whole entry): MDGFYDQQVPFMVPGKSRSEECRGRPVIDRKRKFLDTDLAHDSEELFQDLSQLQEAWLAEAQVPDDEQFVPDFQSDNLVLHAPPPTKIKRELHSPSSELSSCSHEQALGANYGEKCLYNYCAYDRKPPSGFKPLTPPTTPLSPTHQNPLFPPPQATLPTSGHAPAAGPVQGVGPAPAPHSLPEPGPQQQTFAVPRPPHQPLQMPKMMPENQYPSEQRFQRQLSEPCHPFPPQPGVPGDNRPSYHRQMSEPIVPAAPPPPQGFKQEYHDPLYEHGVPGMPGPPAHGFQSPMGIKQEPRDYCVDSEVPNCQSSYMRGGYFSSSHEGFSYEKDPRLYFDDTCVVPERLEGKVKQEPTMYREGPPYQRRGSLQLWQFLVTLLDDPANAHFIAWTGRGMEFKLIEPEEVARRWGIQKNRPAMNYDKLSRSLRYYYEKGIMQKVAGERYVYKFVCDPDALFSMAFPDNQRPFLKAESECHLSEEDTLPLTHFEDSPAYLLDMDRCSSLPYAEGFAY
# Summary of the method: as §1
# [12] = biological target: HSF1 (Homo sapiens, UniProt Q00613 1-529); conditions: protein: recombinant; tags: N-terminal GST; chain copies: 3; dsDNA, one strand shown
# Sequence of HSF1 (Q00613 whole entry): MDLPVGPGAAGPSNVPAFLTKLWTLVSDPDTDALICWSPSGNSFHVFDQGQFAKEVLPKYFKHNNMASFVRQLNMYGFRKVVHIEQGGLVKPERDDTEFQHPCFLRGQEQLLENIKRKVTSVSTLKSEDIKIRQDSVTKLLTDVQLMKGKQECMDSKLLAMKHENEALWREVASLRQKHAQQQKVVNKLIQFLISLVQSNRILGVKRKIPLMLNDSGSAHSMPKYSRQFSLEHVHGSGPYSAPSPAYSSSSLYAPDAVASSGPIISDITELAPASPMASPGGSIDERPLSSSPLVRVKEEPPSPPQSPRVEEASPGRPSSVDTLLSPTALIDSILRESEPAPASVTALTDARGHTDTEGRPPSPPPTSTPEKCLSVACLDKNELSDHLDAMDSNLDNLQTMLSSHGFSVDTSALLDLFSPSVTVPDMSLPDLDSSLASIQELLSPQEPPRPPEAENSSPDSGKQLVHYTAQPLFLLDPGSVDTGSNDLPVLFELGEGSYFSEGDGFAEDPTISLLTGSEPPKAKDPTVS
# Summary of the method: as §1
# [13] = biological target: T8, SPIC (Homo sapiens, UniProt Q8N5J4 1-248); conditions: protein: recombinant; tags: N-terminal GST; dsDNA, one strand shown
# T8 sequence: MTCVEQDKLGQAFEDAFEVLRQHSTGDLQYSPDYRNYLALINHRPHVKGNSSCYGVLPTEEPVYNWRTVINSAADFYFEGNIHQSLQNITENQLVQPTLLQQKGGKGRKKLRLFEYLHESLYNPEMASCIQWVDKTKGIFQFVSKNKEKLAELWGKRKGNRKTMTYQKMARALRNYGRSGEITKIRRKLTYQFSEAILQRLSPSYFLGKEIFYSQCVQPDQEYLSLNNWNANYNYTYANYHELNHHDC
# Summary of the method: as §1
# [14] = biological target: ELF4 (Homo sapiens, UniProt Q99607 1-663); conditions: protein: recombinant; tags: N-terminal GST; dsDNA, one strand shown
# Sequence of ELF4 (Q99607 whole entry): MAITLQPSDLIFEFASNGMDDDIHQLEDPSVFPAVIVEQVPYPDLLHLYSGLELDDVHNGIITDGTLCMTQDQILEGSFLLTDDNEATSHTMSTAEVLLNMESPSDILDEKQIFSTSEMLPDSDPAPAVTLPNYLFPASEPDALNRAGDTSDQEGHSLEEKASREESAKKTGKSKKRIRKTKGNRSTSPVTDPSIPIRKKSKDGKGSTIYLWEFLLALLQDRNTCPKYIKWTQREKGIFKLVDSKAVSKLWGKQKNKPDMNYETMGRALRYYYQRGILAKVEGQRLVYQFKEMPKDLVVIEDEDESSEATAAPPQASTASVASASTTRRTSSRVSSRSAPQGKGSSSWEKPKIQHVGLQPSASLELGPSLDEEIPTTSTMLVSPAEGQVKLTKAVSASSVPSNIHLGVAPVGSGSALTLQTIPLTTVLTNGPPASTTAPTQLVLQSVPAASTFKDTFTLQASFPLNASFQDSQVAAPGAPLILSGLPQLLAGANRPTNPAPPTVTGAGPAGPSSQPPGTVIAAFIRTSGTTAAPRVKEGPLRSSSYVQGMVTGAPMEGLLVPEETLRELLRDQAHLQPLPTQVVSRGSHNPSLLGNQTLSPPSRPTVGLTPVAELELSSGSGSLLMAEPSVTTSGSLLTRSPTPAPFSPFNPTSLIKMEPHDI
# Summary of the method: as §1
# [15] = biological target: T9, ELK4 (Homo sapiens, UniProt P28324-2 1-405); conditions: protein: recombinant; tags: N-terminal GST; dsDNA, one strand shown
# T9 sequence: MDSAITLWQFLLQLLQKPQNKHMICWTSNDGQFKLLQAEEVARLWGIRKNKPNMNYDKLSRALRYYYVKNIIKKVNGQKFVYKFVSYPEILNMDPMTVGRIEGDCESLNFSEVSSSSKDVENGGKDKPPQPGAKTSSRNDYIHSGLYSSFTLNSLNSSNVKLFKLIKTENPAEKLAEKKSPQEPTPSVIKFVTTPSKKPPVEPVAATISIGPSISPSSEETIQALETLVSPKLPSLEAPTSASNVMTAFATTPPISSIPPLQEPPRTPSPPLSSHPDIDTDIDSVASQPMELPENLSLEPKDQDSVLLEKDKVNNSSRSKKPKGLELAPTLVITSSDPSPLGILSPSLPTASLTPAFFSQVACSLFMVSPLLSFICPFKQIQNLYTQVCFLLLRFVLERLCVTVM
# Summary of the method: as §1
# [16] = biological target: T10, ETV2 (Homo sapiens, UniProt O00321 1-342); conditions: protein: recombinant; tags: N-terminal GST; dsDNA, one strand shown
# T10 sequence: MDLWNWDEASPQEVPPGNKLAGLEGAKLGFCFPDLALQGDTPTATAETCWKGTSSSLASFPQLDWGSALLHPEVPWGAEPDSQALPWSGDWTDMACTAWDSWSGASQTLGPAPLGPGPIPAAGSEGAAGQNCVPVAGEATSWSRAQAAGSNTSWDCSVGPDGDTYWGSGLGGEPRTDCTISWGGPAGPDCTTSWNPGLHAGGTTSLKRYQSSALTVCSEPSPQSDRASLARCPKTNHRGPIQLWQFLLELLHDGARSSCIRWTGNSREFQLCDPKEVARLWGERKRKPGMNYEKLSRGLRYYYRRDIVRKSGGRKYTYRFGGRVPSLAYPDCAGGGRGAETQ
# Summary of the method: as §1
# [17] = biological target: T11, ELF3 (Homo sapiens, UniProt P78545 1-371); conditions: protein: recombinant; tags: N-terminal GST; dsDNA, one strand shown
# T11 sequence: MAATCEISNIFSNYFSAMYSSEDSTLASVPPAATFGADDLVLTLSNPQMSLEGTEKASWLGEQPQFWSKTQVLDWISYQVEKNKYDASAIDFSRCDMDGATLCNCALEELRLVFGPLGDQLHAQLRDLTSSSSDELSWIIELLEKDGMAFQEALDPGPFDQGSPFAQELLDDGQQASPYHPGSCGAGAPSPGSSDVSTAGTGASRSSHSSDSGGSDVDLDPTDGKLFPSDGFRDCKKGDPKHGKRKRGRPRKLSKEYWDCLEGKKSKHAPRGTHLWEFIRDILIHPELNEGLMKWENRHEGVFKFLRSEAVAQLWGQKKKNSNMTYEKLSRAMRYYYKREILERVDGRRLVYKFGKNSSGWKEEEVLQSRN
# Summary of the method: as §1
# [18] = biological target: CRX (Homo sapiens, UniProt O43186 1-299); conditions: protein: recombinant; tags: N-terminal GST; dsDNA, one strand shown
# Sequence of CRX (O43186 whole entry): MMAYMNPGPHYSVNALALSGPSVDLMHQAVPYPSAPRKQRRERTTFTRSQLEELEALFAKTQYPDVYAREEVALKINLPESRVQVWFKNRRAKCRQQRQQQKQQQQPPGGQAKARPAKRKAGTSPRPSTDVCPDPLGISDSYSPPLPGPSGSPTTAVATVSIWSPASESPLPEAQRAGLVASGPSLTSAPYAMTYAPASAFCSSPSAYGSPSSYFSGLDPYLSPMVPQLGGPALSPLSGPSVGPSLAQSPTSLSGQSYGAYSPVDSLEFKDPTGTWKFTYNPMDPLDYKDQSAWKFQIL
# Summary of the method: as §1
# [19] = biological target: ETV1 (Homo sapiens, UniProt P50549 1-477); conditions: protein: recombinant; tags: N-terminal GST; dsDNA, one strand shown
# Sequence of ETV1 (P50549 whole entry): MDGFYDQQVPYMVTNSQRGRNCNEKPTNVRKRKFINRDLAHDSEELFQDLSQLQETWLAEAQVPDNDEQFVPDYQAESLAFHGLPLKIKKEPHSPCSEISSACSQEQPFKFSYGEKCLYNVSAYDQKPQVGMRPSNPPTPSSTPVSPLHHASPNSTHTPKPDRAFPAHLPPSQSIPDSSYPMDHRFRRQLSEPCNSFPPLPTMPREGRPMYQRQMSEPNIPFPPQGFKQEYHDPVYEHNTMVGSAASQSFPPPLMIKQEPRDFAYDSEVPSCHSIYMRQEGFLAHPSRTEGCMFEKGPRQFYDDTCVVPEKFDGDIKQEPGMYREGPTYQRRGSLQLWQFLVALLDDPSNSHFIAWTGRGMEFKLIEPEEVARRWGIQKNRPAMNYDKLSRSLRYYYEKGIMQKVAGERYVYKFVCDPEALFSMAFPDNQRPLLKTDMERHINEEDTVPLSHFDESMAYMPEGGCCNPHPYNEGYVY
# Summary of the method: as §1
sequence,measurement,setting,value
TGACCG,binding signal,[1],"1.62 fold enrichment (6-mer frequency, TF over GST control)"
same,binding signal,[2],"1.48 fold enrichment (6-mer frequency, TF over GST control)"
same,binding signal,[3],"1.59 fold enrichment (6-mer frequency, TF over GST control)"
same,binding signal,[4],"1.55 fold enrichment (6-mer frequency, TF over GST control)"
same,binding signal,[5],"1.53 fold enrichment (6-mer frequency, TF over GST control)"
same,binding signal,[6],"1.53 fold enrichment (6-mer frequency, TF over GST control)"
same,binding signal,[7],"1.52 fold enrichment (6-mer frequency, TF over GST control)"
same,binding signal,[8],"1.44 fold enrichment (6-mer frequency, TF over GST control)"
same,binding signal,[9],"1.47 fold enrichment (6-mer frequency, TF over GST control)"
same,binding signal,[10],"1.66 fold enrichment (6-mer frequency, TF over GST control)"
same,binding signal,[11],"1.33 fold enrichment (6-mer frequency, TF over GST control)"
same,binding signal,[12],"1.17 fold enrichment (6-mer frequency, TF over GST control)"
same,binding signal,[13],"1.68 fold enrichment (6-mer frequency, TF over GST control)"
same,binding signal,[14],"1.47 fold enrichment (6-mer frequency, TF over GST control)"
same,binding signal,[15],"1.4 fold enrichment (6-mer frequency, TF over GST control)"
same,binding signal,[16],"1.52 fold enrichment (6-mer frequency, TF over GST control)"
same,binding signal,[17],"1.66 fold enrichment (6-mer frequency, TF over GST control)"
same,binding signal,[18],"1.1 fold enrichment (6-mer frequency, TF over GST control)"
same,binding signal,[19],"1.56 fold enrichment (6-mer frequency, TF over GST control)"
